± gives the standard deviation of the averaged measurements.
Assays:
Conditions in all cases: concentration: 10 µM; 24 h
HCC1569 [1] = experiment: cell number relative to DMSO (% of DMSO); higher = more cells (less growth inhibition / toxicity)
Method in brief: (§1)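 Six fields per well were imaged at ×10 after the cells were fixed in 3.7% formaldehyde and stained with a rabbit anti-H1.0 antibody, an AlexaFluor 647 secondary and DAPI. The HCC1569 and TDF cells had been plated at 800 per well in 384-well plates (RPMI, 10% FBS) and treated in triplicate with compounds at 10 µM for 24 h at 37 °C. The values are the median of replicates of H1.0 nuclear intensity or cell number, as percent of the plate control. Smoothing for positional effects was applied to HCC1569 data.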

TDF [2] = experiment: as above
Method in brief: as §1

TDF [3] = experiment: H1.0 immunofluorescence intensity relative to DMSO (% of DMSO); higher = stronger H1.0 induction, active = 120 or more
Method in brief: as §1

HCC1569 [4] = experiment: H1.0 immunofluorescence intensity relative to DMSO (% of DMSO); higher = stronger H1.0 induction, active = 140 or more
Method in brief: as §1
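Throughout, for H1.0 immunofluorescence intensity relative to DMSO: TDF is a line of transformed human dermal fibroblasts of mesenchymal origin.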
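Throughout, for cell number relative to DMSO: TDF denotes transformed human dermal fibroblasts of mesenchymal origin.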

| SMILES | cell number (HCC1569 [1]) | cell number (TDF [2]) | H1.0 immunofluorescence intensity (TDF [3]) | H1.0 immunofluorescence intensity (HCC1569 [4]) |
| --- | --- | --- | --- | --- |
| O=c1[nH]c(=O)n(C2CC(O)C(CO)O2)cc1Br (stereo not given) [5-Bromo-2'-deoxyuridine] | 99 | 106 | 95.7 (inactive) | 105 (inactive) |
| CC12CCC(=O)C=C1CCC1C2C(O)CC2(C)C(C(=O)CO)CCC12 (stereo not given) [Corticosterone] | 101 ± 2.6 | 103.3 ± 0.6 | 92.8 (inactive) | 100 (inactive) |
| COc1cc2c(cc1OC)C(=O)C(CC1CCN(Cc3ccccc3)CC1)C2.Cl.Cl (stereo not given) [Donepezil.HCl] | 101 | 114 | 95.8 (inactive) | 105 (inactive) |
| CCOC(=O)C1=C(C)NC(C)=C(C(=O)OCC)C1 [Diludin] | 97.2 | 103 | 93.7 (inactive) | 97.2 (inactive) |
| NC(N)=NC(N)=Nc1ccccc1 [1-Phenylbiguanide] | 105 | 114 | 89.2 (inactive) | 84.1 (inactive) |
| Cl.N=c1ccn2c(n1)OC1C(O)C(CO)OC12 (stereo not given) [Ancitabine hydrochloride] | 73.5 | 50.3 | 109 (inactive) | 92 (inactive) |
| O=c1[nH]c(=O)n(C2CC(O)C(CO)O2)cc1F (stereo not given) [Floxuridine] | 81.3 | 61.1 | 112 (inactive) | 119 (inactive) |
| Cl.O=C1NCC2(CCN(CCc3ccccc3)CC2)O1 [Fenspiride hydrochloride] | 98.2 | 105 | 93.2 (inactive) | 91 (inactive) |
| CCCCCCCCCCCC1N[C@H](C(=O)O)CS1 (stereo partly drawn) [(4R)-2-undecyl-1,3-thiazolidine-4-carboxylic acid] | 98.7 | 105 | 95.5 (inactive) | 96.9 (inactive) |
| CCCCCC(O)C=CC=CCC=CC=CC(O)CCCC(=O)O (stereo not given) | 115 | 98.1 | 101 (inactive) | 86.5 (inactive) |
| COc1c2occc2c(OC)c2c(=O)cc(C)oc12 [Khellin] | 101 | 76.6 | 111 (inactive) | 100 (inactive) |
| O=S(=O)(O)C1CCNCC1 [Piperidine-4-sulphonic acid] | 92.6 | 101 | 89 (inactive) | 122 (inactive) |
| CCOC(=O)C(CCc1ccccc1)NC(C)C(=O)N1CCCC1C(=O)O (stereo not given) [Enalapril] | 104 | 106 | 98.8 (inactive) | 118 (inactive) |
| CCCCCC(O)C=CC1C(O)CC(O)C1CC=CCCCC(=O)O (stereo not given) [Dinoprost] | 100 | 106 | 93.2 (inactive) | 109 (inactive) |
| C[n+]1cc2c3c(ccc2c2ccc4cc5c(cc4c21)OCO5)OCO3 [Sanguinarine] | 93.5 | 93.6 | 98.2 (inactive) | 114 (inactive) |
| COc1ccc(CC2c3cc(OC)c(OC)cc3CC[N+]2(C)C)cc1OC.[I-] (stereo not given) [Laudanosine methiodide] | 101 | 112 | 91.3 (inactive) | 93.6 (inactive) |
| N#Cc1c(-c2ccccc2)cc(-c2cc(Br)ccc2O)[nH]c1=O [PIM1 Kinase Inhibitor II] | 103 | 105 | 93.5 (inactive) | 114 (inactive) |
| CC12CCC3c4ccc(O)cc4CC(CCCCCCCCCS(=O)CCCC(F)(F)C(F)(F)F)C3C1CCC2O (stereo not given) [Fulvestrant] | 94.7 | 94.3 | 104 (inactive) | 110 (inactive) |
| CC1(C)CCC(C)(C)c2cc(C3(c4ccc(C(=O)O)cc4)OCCO3)ccc21 | 100 | 99 | 92.3 (inactive) | 92.2 (inactive) |
| N=C(N)c1ccc(OCCCCCOc2ccc(C(=N)N)cc2)cc1.O=S([O-])OCCO.O=S([O-])OCCO [Pentamidine isethionate] | 93.1 | 90.6 | 103 (inactive) | 97.2 (inactive) |
| CC(C)NCC(O)c1ccc2ccccc2c1.Cl (stereo not given) [Pronethalol.HCl] | 101 | 107 | 86.6 (inactive) | 102 (inactive) |
| CN(C)C(=O)COC(=O)Cc1ccc(OC(=O)c2ccc(N=C(N)N)cc2)cc1.CS(=O)(=O)O | 99.4 | 115 | 91.2 (inactive) | 98.5 (inactive) |
| NC(N)=Nc1nc(CSCCC(N)=NS(N)(=O)=O)cs1 [Famotidine] | 102 | 102 | 94.4 (inactive) | 89.7 (inactive) |
| Nc1nc(=O)c2ncn(CCC(CO)CO)c2[nH]1 [Penciclovir] | 103 | 103 | 90.4 (inactive) | 117 (inactive) |
| CCCCCC(O)C=CC1OC(=O)CC(O)C1CC=CCCCC(=O)O (stereo not given) [11-Dehydro-thromboxane B2] | 100 | 97 | 98.6 (inactive) | 102 (inactive) |

| SMILES | cell number (HCC1569 [1]) | cell number (TDF [2]) | H1.0 immunofluorescence intensity (TDF [3]) | H1.0 immunofluorescence intensity (HCC1569 [4]) |
| --- | --- | --- | --- | --- |
| Cl.O.O.c1ccc2c(c1)CN1CCCC1=N2 [Desoxypeganine] | 101 | 109 | 89.6 (inactive) | 86.8 (inactive) |
| CC1=NN(c2ccc(C(=O)O)cc2)C(=O)/C1=C\c1ccc(-c2cc(C)c(C)cc2[N+](=O)[O-])o1 | 89.5 | 87.2 | 84.9 (inactive) | 108 (inactive) |
| N=C([NH3+])N1CCc2ccccc2C1.N=C([NH3+])N1CCc2ccccc2C1.O=S(=O)([O-])[O-] [Debrisoquin sulfate] | 104 | 107 | 101 (inactive) | 101 (inactive) |
| NC(=O)c1cccc(N)c1 [3-aminobenzamide] | 98.6 | 102 | 90.5 (inactive) | 87.7 (inactive) |
| CC1CCN=C(N)S1.Cl (racemic) | 98.5 | 103 | 108 (inactive) | 100 (inactive) |
| Nc1ccc(C(=O)Nc2cccc(-c3nc(N4CCOCC4)c4oc5ncccc5c4n3)c2)cn1 [PIKfyve Inhibitor] | 63.9 | 56.2 | 112 (inactive) | 151 (active) |
| CCCCCCCCCCCCCCCCCCOCC(COP(=O)([O-])OCC[N+](C)(C)C)OC (stereo not given) [1-Octadecyl-2-methylglycero-3 PC] | 105 | 100 | 96.6 (inactive) | 101 (inactive) |
| COC1C(N(C)C(=O)c2ccccc2)CC2OC1(C)n1c3ccccc3c3c4c(c5c6ccccc6n2c5c31)C(=O)NC4 (stereo not given) [Staurosporine, N-benzoyl-] | 66 | 53.5 | 82.4 (inactive) | 108 (inactive) |
| Cl.NC(N)=NC(=O)Cc1c(Cl)cccc1Cl [Guanfacine hydrochloride] | 104 | 114 | 86.8 (inactive) | 91.5 (inactive) |
| CC(C)COCC(CN(Cc1ccccc1)c1ccccc1)N1CCCC1.Cl (stereo not given) [Bepridil hydrochloride] | 99.7 | 103 | 92.8 (inactive) | 88.7 (inactive) |
| CC(C)CC(NC(=O)C(COC(C)(C)C)NC(=O)C(Cc1ccc(O)cc1)NC(=O)C(CO)NC(=O)C(Cc1c[nH]c2ccccc12)NC(=O)C(Cc1cnc[nH]1)NC(=O)C1CCC(=O)N1)C(=O)NC(CCCN=C(N)N)C(=O)N1CCCC1C(=O)NNC(N)=O (stereo not given) [Goserelin] | 100 | 105 | 94.5 (inactive) | 103 (inactive) |
| c1ccc2c(Cc3c[nH]c4ccccc34)c[nH]c2c1 [Diindolylmethane] | 100.67 ± 0.0078 | 97.9 ± 2.8 | 98.8 (inactive) | 91.6 (inactive) |
| C=CC(C)(O)CCC1C(=C)CCC2C(C)(C)CCCC12C (stereo not given) [Manool] | 104 | 87.8 | 99.4 (inactive) | 90.8 (inactive) |
| Cn1c(=O)c(-c2c(Cl)cccc2Cl)cc2cnc(Nc3cccc(C(=O)O)c3)nc21 | 69.7 | 111 | 95.7 (inactive) | 156 (active) |
| COc1cccc(C(=O)NCCN2CCN(c3ccc(Cl)cc3)CC2)c1 | 101 | 109 | 94.5 (inactive) | 92.3 (inactive) |
| Cc1cc2c(s1)=Nc1ccccc1NC=2N1CCN(C)CC1 [Olanzapine] | 106 | 99.4 | 92.2 (inactive) | 95.6 (inactive) |
| c1cc(-c2cnn3cc(-c4ccc(OCCN5CCCCC5)cc4)cnc23)ccn1 [AMPK Inhibitor,                  Compound C] | 102 | 102 | 85.8 (inactive) | 106 (inactive) |
| CNCCC(Oc1ccccc1OC)c1ccccc1.Cl (stereo not given) [Nisoxetine.HCl] | 105 | 101 | 92.1 (inactive) | 109 (inactive) |
| Cc1ccccc1-n1c(Cn2nc(-c3cccc(O)c3)c3c(N)ncnc32)nc2cccc(C)c2c1=O | 96.9 | 95.1 | 97.7 (inactive) | 103 (inactive) |
| Cc1cc(C(C)(C)C)c(O)c(C)c1CC1=NCCN1.Cl [Oxymetazoline.HCl] | 102 | 97.8 | 98.5 (inactive) | 98.2 (inactive) |
| CC(C)(C=O)Cc1cc(C(C)(C)C)c(O)c(C(C)(C)C)c1 | 109 | 106 | 92 (inactive) | 97.1 (inactive) |
| COc1cc2nc(N3CCN(C(=O)C4CCCO4)CC3)nc(N)c2cc1OC (stereo not given) [Terazosin] | 99.9 | 87.9 | 93.9 (inactive) | 98.2 (inactive) |
| N#Cc1cnc2cnc(NCc3cccnc3)cc2c1Nc1ccc(F)c(Cl)c1 [Tpl2 Kinase Inhibitor] | 69.9 | 74.3 | 92.6 (inactive) | 185 (active) |
| Cc1nc2cc3nc(-c4cccs4)cnc3cc2n1C | 106 | 96.2 | 102 (inactive) | 94.7 (inactive) |
| c1ccc(CNc2nc(NCc3ccccc3)c3ccccc3n2)cc1 [N~2~,N~4~-dibenzyl-2,4-quinazolinediamine] | 33.7 | 39 | 156 (active) | 88.7 (inactive) |

Source: the supplement of paper PMC7156485
